ChEMBL document CHEMBL3988442, “University of Dundee, Small-Polar-MMV Screening Library” (2021)
For some of these results: Results with a measured potency or affinity are listed apart.

Key:
Design in all cases: scale not given: direction of the effect not stated beside the values
[1] = biological target: Protein translocase subunit SecA (Escherichia coli (strain K12)) (UniProt P10408); assay: Assay to Identify E. coli SecA ATPase Inhibitors; format: functional; conditions: 30 µM
[2] = biological target: T1, Ubiquitin-activating enzyme e1, putative (Leishmania donovani (strain BPK282A1)) (UniProt E9BSI1); assay: Leishmania donovani Ubiquitin Activating Enzyme (LdE1); format: functional; conditions: 30 µM
T1 sequence (whole entry): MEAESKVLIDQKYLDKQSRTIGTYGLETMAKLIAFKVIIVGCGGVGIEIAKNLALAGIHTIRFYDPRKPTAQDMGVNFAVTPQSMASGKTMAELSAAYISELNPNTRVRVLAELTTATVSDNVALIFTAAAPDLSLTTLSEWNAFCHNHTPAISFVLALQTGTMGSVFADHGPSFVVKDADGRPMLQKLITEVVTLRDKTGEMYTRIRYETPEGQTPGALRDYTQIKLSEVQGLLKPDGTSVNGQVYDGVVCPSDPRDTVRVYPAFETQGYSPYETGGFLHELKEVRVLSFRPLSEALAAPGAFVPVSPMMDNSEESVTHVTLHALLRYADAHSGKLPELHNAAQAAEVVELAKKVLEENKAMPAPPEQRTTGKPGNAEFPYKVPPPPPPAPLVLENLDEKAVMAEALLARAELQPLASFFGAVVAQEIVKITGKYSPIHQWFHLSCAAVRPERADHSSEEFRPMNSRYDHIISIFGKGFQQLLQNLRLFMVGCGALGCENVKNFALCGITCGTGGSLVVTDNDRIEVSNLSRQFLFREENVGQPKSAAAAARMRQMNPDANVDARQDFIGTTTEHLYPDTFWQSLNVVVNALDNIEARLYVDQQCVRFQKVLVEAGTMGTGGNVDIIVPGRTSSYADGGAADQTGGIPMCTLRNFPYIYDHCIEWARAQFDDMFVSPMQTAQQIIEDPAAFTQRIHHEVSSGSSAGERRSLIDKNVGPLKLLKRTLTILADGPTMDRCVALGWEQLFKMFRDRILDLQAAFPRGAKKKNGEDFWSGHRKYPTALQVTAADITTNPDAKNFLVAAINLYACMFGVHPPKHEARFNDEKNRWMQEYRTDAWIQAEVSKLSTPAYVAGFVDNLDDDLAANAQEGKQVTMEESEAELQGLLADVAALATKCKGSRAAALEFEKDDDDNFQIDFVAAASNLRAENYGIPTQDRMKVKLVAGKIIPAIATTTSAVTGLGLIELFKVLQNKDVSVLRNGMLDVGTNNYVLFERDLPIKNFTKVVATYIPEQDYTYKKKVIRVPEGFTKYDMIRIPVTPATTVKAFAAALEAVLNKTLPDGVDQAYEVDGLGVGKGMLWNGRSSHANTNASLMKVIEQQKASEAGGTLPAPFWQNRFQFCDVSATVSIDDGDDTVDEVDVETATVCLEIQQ

[3] = biological target: AMP-activated protein kinase, AMPK (Homo sapiens) (UniProt P54646+O43741+P54619+Q9UGJ0+Q9Y478+Q13131+Q9UGI9); assay: AMP-dependent Kinase enzyme assay. An in vitro enzyme assay that detects ADP turnover that is directly proportional to AMPK activity. This uses naive AMPK that is activated during the assay with MK-8722; format: functional; conditions: 30 µM
[4] = biological target: Sialic acid-binding Ig-like lectin 9 (Homo sapiens) (UniProt Q9Y336); assay: Hs-Siglec9 ALPHAscreen SOP 20170721; conditions: 10 µM
Chain of Sialic acid-binding Ig-like lectin 9 (Homo sapiens) (Q9Y336 whole entry): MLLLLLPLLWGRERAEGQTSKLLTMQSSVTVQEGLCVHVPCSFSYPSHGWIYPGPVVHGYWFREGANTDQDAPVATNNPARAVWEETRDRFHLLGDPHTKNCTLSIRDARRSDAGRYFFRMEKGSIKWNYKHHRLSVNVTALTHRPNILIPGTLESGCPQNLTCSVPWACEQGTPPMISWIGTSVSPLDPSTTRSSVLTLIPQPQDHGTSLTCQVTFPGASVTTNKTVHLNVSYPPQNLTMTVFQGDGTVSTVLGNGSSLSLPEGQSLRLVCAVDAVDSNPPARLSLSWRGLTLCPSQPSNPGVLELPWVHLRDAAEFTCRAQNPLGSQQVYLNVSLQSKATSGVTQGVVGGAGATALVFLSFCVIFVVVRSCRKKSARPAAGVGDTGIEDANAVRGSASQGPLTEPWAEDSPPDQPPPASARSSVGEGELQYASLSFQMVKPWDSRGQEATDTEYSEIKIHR

[5] = system: Trypanosoma cruzi; assay: Trypanosoma cruzi phosphomannomutase and mannose-1-phosphate guanylyltransferase assay; format: functional; conditions: 10 µM
[6] = biological target: T2, Arginase-2, mitochondrial (Homo sapiens) (UniProt P78540); assay: in vitro enzyme assay to detect the production of urea directly proportional to the activity of Arginase II; format: functional; conditions: 33.3 µM; further: in the data most compounds retested in dose-response had high values
T2 sequence (whole entry): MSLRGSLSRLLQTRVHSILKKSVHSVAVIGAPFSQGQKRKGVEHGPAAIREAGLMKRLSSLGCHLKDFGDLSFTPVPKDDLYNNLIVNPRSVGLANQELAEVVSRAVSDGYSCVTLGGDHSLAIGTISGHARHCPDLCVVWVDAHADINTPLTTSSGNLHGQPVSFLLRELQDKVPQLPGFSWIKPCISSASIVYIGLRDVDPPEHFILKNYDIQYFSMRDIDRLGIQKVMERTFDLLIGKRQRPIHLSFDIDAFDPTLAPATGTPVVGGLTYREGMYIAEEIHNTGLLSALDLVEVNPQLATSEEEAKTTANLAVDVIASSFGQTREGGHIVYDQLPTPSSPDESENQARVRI

[7] = biological target: T3, Proteasome subunit beta (Trypanosoma cruzi) (UniProt O96673); assay: Trypanosoma cruzi proteasome chymotrypsin-like activity (TcProtChymo) assay.; further: in the data most compounds retested in dose-response had high values; format: functional; conditions: 9.37 µM
T3 sequence (whole entry): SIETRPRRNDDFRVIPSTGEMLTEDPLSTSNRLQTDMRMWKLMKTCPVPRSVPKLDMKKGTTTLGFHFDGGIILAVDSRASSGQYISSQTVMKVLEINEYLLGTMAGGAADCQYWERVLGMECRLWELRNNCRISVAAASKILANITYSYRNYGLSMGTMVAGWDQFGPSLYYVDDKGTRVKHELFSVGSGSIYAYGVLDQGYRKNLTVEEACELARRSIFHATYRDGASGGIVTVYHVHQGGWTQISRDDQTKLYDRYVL

[8] = species on record: Homo sapiens; assay: To identify inhibition of the IFN signalling (Jak-Stat) pathway via expression of an eGFP reporter gene under the control of an IFN-stimulated response element (ISRE) containing MxA promoter.; format: functional; conditions: 30 µM
[9] = biological target: T4, Tyrosyl-tRNA synthetase, putative (Trypanosoma cruzi (strain CL Brener)) (UniProt Q4DSP6); assay: Trypanosoma cruzi tyrosyl tRNA synthetase (TcYRS) _High Tyrosine SOP; format: functional; conditions: 30 µM; further: in the data most compounds retested in dose-response had high values
T4 sequence (whole entry): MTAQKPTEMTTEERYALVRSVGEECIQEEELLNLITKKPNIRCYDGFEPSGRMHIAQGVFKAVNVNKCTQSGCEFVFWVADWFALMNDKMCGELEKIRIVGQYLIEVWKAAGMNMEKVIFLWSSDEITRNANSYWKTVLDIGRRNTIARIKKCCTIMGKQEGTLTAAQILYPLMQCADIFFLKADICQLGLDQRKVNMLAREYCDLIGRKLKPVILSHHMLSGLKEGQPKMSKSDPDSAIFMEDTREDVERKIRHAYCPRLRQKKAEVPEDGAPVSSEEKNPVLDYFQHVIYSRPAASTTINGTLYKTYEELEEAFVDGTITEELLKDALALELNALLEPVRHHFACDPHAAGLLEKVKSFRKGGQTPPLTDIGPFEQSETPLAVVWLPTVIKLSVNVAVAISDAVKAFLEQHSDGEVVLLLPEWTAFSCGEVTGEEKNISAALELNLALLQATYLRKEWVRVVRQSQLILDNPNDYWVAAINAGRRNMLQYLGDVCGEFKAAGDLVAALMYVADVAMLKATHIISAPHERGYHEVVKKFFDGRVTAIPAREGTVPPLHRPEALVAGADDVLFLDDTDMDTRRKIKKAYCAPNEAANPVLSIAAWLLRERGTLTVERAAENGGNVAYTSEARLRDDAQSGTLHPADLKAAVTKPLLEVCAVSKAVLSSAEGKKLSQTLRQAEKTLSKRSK

[10] = biological target: T4, Tyrosyl-tRNA synthetase, putative (Trypanosoma cruzi (strain CL Brener)); assay: Trypanosoma cruzi tyrosyl tRNA synthetase (TcYRS) SOP; format: functional; conditions: 30 µM
[11] = biological target: Chromo domain-containing protein 1 (Saccharomyces cerevisiae (strain ATCC 204508 / S288c) (Baker's yeast)) (UniProt P32657); assay: ScCHD-1 Enzyme Inhibition Assay; format: functional; conditions: 30 µM; further: in the data most compounds retested in dose-response had high values
Chain of Chromo domain-containing protein 1 (Saccharomyces cerevisiae (strain ATCC 204508 / S288c) (Baker's yeast)) (P32657 whole entry, the tested form may be a part): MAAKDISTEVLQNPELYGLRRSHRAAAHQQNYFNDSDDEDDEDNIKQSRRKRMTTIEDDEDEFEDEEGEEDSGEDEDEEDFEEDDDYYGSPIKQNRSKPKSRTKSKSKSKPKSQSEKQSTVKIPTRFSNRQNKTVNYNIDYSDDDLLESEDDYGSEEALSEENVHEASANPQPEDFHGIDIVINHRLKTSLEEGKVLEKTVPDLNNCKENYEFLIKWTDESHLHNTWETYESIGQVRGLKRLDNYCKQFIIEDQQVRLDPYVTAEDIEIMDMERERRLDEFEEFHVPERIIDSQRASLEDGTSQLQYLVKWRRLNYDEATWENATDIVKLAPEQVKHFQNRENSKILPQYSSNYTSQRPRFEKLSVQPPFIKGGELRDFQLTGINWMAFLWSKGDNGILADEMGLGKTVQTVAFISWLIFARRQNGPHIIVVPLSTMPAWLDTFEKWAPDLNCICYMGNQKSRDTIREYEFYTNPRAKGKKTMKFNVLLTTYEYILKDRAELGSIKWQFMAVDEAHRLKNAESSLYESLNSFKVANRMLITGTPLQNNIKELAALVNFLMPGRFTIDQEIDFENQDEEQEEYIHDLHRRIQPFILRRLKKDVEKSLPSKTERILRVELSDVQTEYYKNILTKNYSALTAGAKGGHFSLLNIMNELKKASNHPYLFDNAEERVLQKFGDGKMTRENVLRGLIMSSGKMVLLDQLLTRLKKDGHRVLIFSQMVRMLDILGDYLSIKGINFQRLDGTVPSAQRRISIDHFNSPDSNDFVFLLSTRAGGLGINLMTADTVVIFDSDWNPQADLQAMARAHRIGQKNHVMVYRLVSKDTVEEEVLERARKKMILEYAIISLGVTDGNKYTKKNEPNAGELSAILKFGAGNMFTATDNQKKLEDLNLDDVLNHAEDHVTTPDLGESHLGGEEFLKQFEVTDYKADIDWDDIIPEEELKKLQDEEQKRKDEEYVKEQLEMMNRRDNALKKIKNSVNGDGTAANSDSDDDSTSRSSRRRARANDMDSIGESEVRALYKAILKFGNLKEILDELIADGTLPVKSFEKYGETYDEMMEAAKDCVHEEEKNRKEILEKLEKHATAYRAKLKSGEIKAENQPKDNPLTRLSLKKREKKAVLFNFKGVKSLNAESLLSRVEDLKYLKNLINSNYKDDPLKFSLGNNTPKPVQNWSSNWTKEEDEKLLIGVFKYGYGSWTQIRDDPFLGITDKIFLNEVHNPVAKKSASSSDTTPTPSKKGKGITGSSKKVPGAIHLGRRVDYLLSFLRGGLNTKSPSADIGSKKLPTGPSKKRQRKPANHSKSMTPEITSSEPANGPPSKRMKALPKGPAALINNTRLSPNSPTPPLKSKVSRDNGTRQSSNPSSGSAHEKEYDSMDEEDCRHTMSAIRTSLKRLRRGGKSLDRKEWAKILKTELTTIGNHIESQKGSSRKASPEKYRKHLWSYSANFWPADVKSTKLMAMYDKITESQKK

Chain of Protein translocase subunit SecA (Escherichia coli (strain K12)) (P10408 whole entry): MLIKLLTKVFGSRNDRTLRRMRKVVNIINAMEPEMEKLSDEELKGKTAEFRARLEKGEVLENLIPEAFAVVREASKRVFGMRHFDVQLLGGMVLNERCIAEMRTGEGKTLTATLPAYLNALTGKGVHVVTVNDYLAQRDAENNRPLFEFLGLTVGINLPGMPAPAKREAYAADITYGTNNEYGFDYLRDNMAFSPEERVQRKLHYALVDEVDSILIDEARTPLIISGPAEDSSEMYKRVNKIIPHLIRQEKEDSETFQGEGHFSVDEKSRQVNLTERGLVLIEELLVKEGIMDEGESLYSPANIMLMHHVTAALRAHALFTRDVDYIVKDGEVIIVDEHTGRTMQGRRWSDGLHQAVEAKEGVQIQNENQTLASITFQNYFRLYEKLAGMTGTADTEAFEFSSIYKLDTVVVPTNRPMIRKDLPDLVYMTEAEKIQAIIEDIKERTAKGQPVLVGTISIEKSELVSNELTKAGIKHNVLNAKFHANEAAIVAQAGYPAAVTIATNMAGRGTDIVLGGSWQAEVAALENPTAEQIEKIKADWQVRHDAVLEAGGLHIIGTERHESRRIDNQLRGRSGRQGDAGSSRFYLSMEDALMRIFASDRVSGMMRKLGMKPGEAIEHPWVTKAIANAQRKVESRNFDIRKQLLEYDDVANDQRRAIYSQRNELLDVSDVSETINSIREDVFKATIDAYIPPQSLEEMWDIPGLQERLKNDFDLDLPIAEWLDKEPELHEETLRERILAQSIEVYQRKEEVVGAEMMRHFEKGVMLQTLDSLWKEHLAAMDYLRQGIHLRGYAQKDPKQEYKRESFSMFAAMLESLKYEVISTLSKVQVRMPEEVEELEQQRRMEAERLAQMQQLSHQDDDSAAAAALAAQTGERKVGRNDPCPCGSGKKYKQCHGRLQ

| SMILES | Percent Effect [1] [%] | Percent Effect [2] [%] | Percent Effect [3] [%] | Percent Effect [4] [%] | Percent Effect [5] [%] | Percent Effect [6] [%] | Percent Effect [7] [%] | Percent Effect [8] [%] | Percent Effect [9] [%] | Percent Effect [10] [%] | Percent Effect [11] [%] |
| --- | --- | --- | --- | --- | --- | --- | --- | --- | --- | --- | --- |
| c1ccc(Cn2cncn2)c(CNCC2CNc3ccnn3C2)c1 (stereo not given) | 0.235 | 20.8 | -8.08 | 4.1 | 10.3 | 1.78 | 8.45 | 12.4 | 12.6 | 21.9 | -7.41 |
| CCn1cc(CNC2CC(=O)N(CCc3cccc(Cl)c3)C2)cn1 (stereo not given) | -5.27 | 8.22 | 1.5 | 35.6 | 0.397 | -3.99 | 8.65 | 2.71 | 2.08 | 8.64 | -4.3 |
| COc1ccc(CN2C[C@H](OCC3CCOCC3)[C@H]3COC[C@H]32)cc1 | -0.325 | 0 | -1.04 | 9.22 | -0.992 | -3.99 | 15.3 | 3.85 | 11.5 | 11.1 | -1.49 |
| OC(CN1CCN(Cc2ccc(F)cc2)CC1)C1CC1 (stereo not given) | -4.82 | 8.22 | -8.34 | -6.79 | 0.392 | 1.82 | 4.61 | 2.15 | 6.45 | 20 | -4.22 |
| Cn1c(C(F)(F)F)nn(CCNC(=O)NCc2ccccc2)c1=O | -6.75 | 0 | -5.98 | 26.1 | 7.25 | 15 | 1.6 | 8.74 | 4.3 | 12.5 | -7.03 |
